Experimental data taken from paper PMC6212790, “How bacterial xenogeneic silencer rok distinguishes foreign from self DNA in its resident genome”.
Over roughly 33,000 sequences, “e-score” has its median near -0.038; the highest 2% begin near 0.33. For the sample, the highest values were picked, then their nearest neighbours and some sequences at random.

What follows are sequences tested against T1, GST-Rok-C97-191 (Bacillus subtilis subsp. subtilis str. …, UniProt O34857 97-191) (assay: protein binding microarray; Rok is a gene silencer of Bacillus subtilis; high values mean tight binding). Conditions: protein: recombinant; tags: GST (pTH5325, pDEST15-Magic modified); dsDNA, one strand shown.
T1 sequence: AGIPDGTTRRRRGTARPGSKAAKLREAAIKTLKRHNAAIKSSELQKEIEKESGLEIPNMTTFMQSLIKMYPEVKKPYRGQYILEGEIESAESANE
Method in brief: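 Every oligonucleotide joins a 25-mer constant primer to a 35-mer variable part drawn from a de Bruijn sequence of order 10, so each non-palindromic 8-mer appears at least 32 times and each palindromic 8-mer 16 times. The preference for every 8-mer is reported as a unitless, rank-based enrichment score (E-score). This score spans 0.5 for the most favored 8-mer to −0.5 for the most disfavored.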

Sequence | binding signal [E-score]
CGATCTAA | -0.0333
CTACATAA | 0.203
AGTACTTA | 0.355
TGATAGAA | 0.385
ATATATAT | 0.443
CTGCCTTC | -0.104
TGTAGTAA | 0.286
AACTACTG | 0.424
GTAGATAA | 0.397
GCTATCTA | 0.333
ATCTCTAA | 0.106
CAATTTAG | 0.232
CGTTTCTA | 0.369
CAGTGGTA | 0.232
CTACCATA | 0.324
ATTATTTA | 0.37
CTGACGAA | -0.0673
ACCTACTA | 0.343
AATAGAAT | 0.318
AATTTCTA | 0.355
GACTACCA | 0.141
CCTGACCA | -0.111
ATCTACGA | 0.333
AAACTAGG | 0.285
ACATCCGA | -0.00901

Sequence | binding signal [E-score]
AAGGGTGC | -0.165
TGCGACAA | -0.0569
GCGGTTCC | -0.143
CAGTAGAG | 0.0442
ACCCGTTG | -0.159
TCCACTCA | -0.127
CCCACTAG | 0.0169
GAATGGTA | 0.39
AAGGGCAG | -0.195
AGCTAATC | 0.102
CAATAGTG | 0.236
AAGTGCGG | 0.009
AACCATAA | 0.0116
GCTCGTAA | 0.0484
GGATATAA | 0.3
AGTAGGTC | 0.159
AATATGTA | 0.375
AATGTCGC | 0.0115
CGCTACGA | 0.0242
TAGTACTA | 0.402
ATAATGTC | 0.112
ATACTAGA | 0.305
GCCTTCGC | -0.0744
AATTTCTG | 0.128
GCTTATAA | 0.101

Sequence | binding signal [E-score]
CTACTAAC | 0.223
AACGGACC | -0.186
ATATGTAG | 0.386
GTACCACA | 0.0685
ATGGTAGG | 0.278
AAAATGCA | 0.153
AAAATATC | 0.186
GAGCCTAC | -0.193
AACTTATA | 0.345
CTACCATC | 0.421
GTCCTAGA | -0.199
CTCTTAGA | -0.0403
AATTTACT | 0.416
CGAATTAG | 0.279
CAATGACG | -0.168
AGATAGAG | 0.128
GTTTGTTA | 0.13
ACTACCAA | 0.257
GATAAATA | 0.323
CATATTAC | 0.22
CTGAAGGA | -0.156
TGCGCTAA | -0.0024
AAATTATG | 0.224
AGACATTA | 0.0762
ATAGTTTG | 0.366

Sequence | binding signal [E-score]
GATAGAAC | 0.289
GCTACTAC | 0.264
GAAGTACA | 0.237
CGTACAAA | 0.236
TATATTGA | 0.288
GTATTAGA | 0.171
ATATATGG | 0.279
CAATATAC | 0.243
CATAGACA | -0.0183
TACCGGTA | 0.355
AAGATATC | 0.2
CAAGTTGA | -0.0731
ATTAGTAG | 0.319
CGAGTAAA | 0.128
TGACTACA | 0.031
CAGAACTA | 0.309
GCTAATAA | 0.212
AGAGCCAA | -0.0861
GGTTTCTA | 0.353
GCAGCAAC | -0.161
CCGTACTA | 0.201
ATATAGCG | 0.349
GGTCCGAC | -0.143
GTTTTGCA | 0.0567
GACCGGGA | -0.0628

Sequence | binding signal [E-score]
AGCAATTA | 0.303
ACTGAAGT | 0.155
TCCTAAAA | 0.103
CGCCAGCG | -0.123
CGCGCTAC | -0.0357
AAAATACA | 0.32
TCAGGAGA | -0.166
CTAATATA | 0.36
TATTTAGA | 0.0799
ATATACAA | 0.365
CAATGAAA | -0.098
AGTGCACT | 0.024
AGTACTAT | 0.367
GAGATATC | 0.182
ACTAAATA | 0.354
CATCCAAC | -0.0608
CATTGGTA | 0.279
TATAAAAA | 0.244
CGTTTACC | -0.0458
GGCTATAC | -0.00424
TCATCTAA | -0.0045
AGGTAGAC | 0.093
CTAAGTTA | 0.291
GTTAGTAA | 0.163
ACTATGTA | 0.356

Sequence | binding signal [E-score]
ACCCATGC | -0.182
ATAATTAG | 0.354
ATAGAAAT | 0.381
AAGCTACG | 0.0766
GTCTATAA | 0.0588
GAAGCTAC | 0.309
TGAAGTAA | 0.132
GATAAGAA | 0.0314
CAGACGCA | -0.191
GATTATAC | 0.238
AAATTGAT | 0.0406
AAAGATTA | 0.212
CTCTACAA | 0.00826
AGCCTTAT | -0.11
AGTCAAGG | -0.145
AATATAGG | 0.0639
CGATCAAG | -0.0651
GTATTTAA | 0.273
AACTACCC | 0.338
CGATAGAG | -0.176
TTAATTAA | 0.346
CTAAAATA | 0.295
TGCGCGCA | 0.0584
AAATAATA | 0.317
ATATTTAA | 0.338

Sequence | binding signal [E-score]
GTAGTGCA | 0.015
ATCTTCAT | 0.204
AATAGTGT | 0.242
ATTGGGGA | -0.0754
CAACCATC | -0.0304
GAAATGTC | 0.165
GAATTATA | 0.24
GACTATTA | 0.165
CCTATATC | 0.0424
ACTACTTC | 0.226
ACTCTTTA | 0.0447
ATAGATTC | 0.34
TACTTACA | 0.31
TGTAAAAA | 0.34
CTAATCTA | 0.348
AATTCACG | 0.127
AGATAGTC | 0.0233
AATGCCCT | 0.0279
GTACTGCA | 0.119
ATATACAC | 0.289
AGTACTAG | 0.334
TATGACGA | 0.0683
ATTAGCAC | 0.0299
AAGTAAAA | 0.335
CAGATAGA | 0.16
